{"source": "the OligoGym collection", "data": [{"molecular_target": "RAET1E", "assay": "pooled miR-30 sensor sort-seq; sequence = guide strand", "conditions": "shRNA", "values": [{"sequence": "TTTGATGTCACAAAGGAGCATC", "sensor-assay potency score (higher = more potent)": -0.244}, {"sequence": "TTCACGTTGACAAAACATCTCG", "sensor-assay potency score (higher = more potent)": -0.11}, {"sequence": "TTACTGGTGACACTGTCGGTTC", "sensor-assay potency score (higher = more potent)": -0.629}, {"sequence": "TTGACCATGTTGTTGTCACTGT", "sensor-assay potency score (higher = more potent)": 0.253}, {"sequence": "TCATGATTAATTACTGTCCAGG", "sensor-assay potency score (higher = more potent)": -0.855}, {"sequence": "TTTACTGGTGACACTGTCGGTT", "sensor-assay potency score (higher = more potent)": 0.119}, {"sequence": "TTGACAAAACATCTCGACTTGC", "sensor-assay potency score (higher = more potent)": -0.439}, {"sequence": "TTCATGATTAATTACTGTCCAG", "sensor-assay potency score (higher = more potent)": -0.655}, {"sequence": "TATCTGAAGCATTTACTGGTGA", "sensor-assay potency score (higher = more potent)": 0.282}, {"sequence": "TTGTTGTCACTGTTGTACTGAA", "sensor-assay potency score (higher = more potent)": -0.561}, {"sequence": "TTCCATGTCTCCTTGATCTTAC", "sensor-assay potency score (higher = more potent)": -0.262}, {"sequence": "TTTATAGTGAAGTTGAAGCAAA", "sensor-assay potency score (higher = more potent)": -1.04}]}, {"molecular_target": "RAI2", "assay": "pooled miR-30 sensor sort-seq; sequence = guide strand", "conditions": "shRNA", "values": [{"sequence": "TTGTTGTGGATGGTACTGGAGG", "sensor-assay potency score (higher = more potent)": -0.912}, {"sequence": "TCAGCCTTGACTTCGCCGCTGG", "sensor-assay potency score (higher = more potent)": -0.358}, {"sequence": "TTCTTTAACTTTATGCTCCGGT", "sensor-assay potency score (higher = more potent)": 0.268}, {"sequence": "TTTAACTTTATGCTCCGGTTTT", "sensor-assay potency score (higher = more potent)": -1.48}, {"sequence": "TTTTCAGCCTTGACTTCGCCGC", "sensor-assay potency score (higher = more potent)": -0.377}, {"sequence": "TTGAAGGAGAAGTTTTTGGTGG", "sensor-assay potency score (higher = more potent)": -0.107}, {"sequence": "TTTATAAAACCAATGCACCTTT", "sensor-assay potency score (higher = more potent)": -0.626}, {"sequence": "TTGAGCTCTGGTGCGGAGCTTC", "sensor-assay potency score (higher = more potent)": -0.528}, {"sequence": "TTCAGAACTCTGAGGCACCGGG", "sensor-assay potency score (higher = more potent)": -0.474}, {"sequence": "TCGGATTGAGCTCTGGTGCGGA", "sensor-assay potency score (higher = more potent)": -0.201}, {"sequence": "TTTCTTTAACTTTATGCTCCGG", "sensor-assay potency score (higher = more potent)": -0.775}, {"sequence": "TCGACAGAGACAATGACCTTGG", "sensor-assay potency score (higher = more potent)": -0.196}]}, {"molecular_target": "RANBP9", "assay": "pooled miR-30 sensor sort-seq; sequence = guide strand", "conditions": "shRNA", "values": [{"sequence": "TAGTAGACTGAATGCATCCTTC", "sensor-assay potency score (higher = more potent)": -0.448}, {"sequence": "TAGCTGAACTTGTCCTTCGGGC", "sensor-assay potency score (higher = more potent)": -0.541}, {"sequence": "TAACTGTCTTGAGACTTTGGAC", "sensor-assay potency score (higher = more potent)": -0.743}, {"sequence": "TACTACAACTTTCAAAACCTGA", "sensor-assay potency score (higher = more potent)": -0.44}, {"sequence": "TAATTCTTCTAGAACGGTCTGG", "sensor-assay potency score (higher = more potent)": 0.443}, {"sequence": "TAACAGGATAACTGTCTTGAGA", "sensor-assay potency score (higher = more potent)": -1.15}, {"sequence": "TTTTGTATCATGGTCTGCCATT", "sensor-assay potency score (higher = more potent)": -1.46}, {"sequence": "TTGGACTACTAAAAGGTCGAGG", "sensor-assay potency score (higher = more potent)": -0.167}, {"sequence": "TTGCTTGCAGCTCTCGTCCAAA", "sensor-assay potency score (higher = more potent)": -0.93}, {"sequence": "TTTCTTTCAAGTAAACTTGGGT", "sensor-assay potency score (higher = more potent)": -0.134}, {"sequence": "TTCGGTGTCACAATCTTCCATT", "sensor-assay potency score (higher = more potent)": -0.713}]}, {"molecular_target": "RANGAP1", "assay": "pooled miR-30 sensor sort-seq; sequence = guide strand", "conditions": "shRNA", "values": [{"sequence": "TAGGAAGGCAGAGACCACCTTC", "sensor-assay potency score (higher = more potent)": 0.359}, {"sequence": "TTGAGTTTGAGGCTCTTGCCTT", "sensor-assay potency score (higher = more potent)": -0.514}, {"sequence": "AATCTCTTTAATCACATCTTTA", "sensor-assay potency score (higher = more potent)": -1.26}, {"sequence": "TTAGGGTCCAGAATCTTCCGTG", "sensor-assay potency score (higher = more potent)": 0.289}]}]}
